The nature of test [1]: NS1 protein of Zika virus - qHTS assay to identify small molecule inhibitors in human HEK 293 cells (AID 1347053). Note: nearly all actives have a fitted effect of over 55% in size. As to conditions: HEK293 ZIKV MR766 infection, NS1 TR-FRET, 24 h; series mostly up to 46.1 µM. The essentials:
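Read-out is a two-antibody TR-FRET for ZIKV NS1, normalized between uninfected cells and infected cells. Compound added 1 h before MR766 infection at MOI 0.5; human HEK 293 cells incubated 24 h, 37 C.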
On the technique in general: Quantitative high-throughput screening tests each substance at several concentrations.

Test [2] can be described thus: qHTS of pediatric cancer cell lines to identify multiple opportunities for drug repurposing: Primary screen for TC32 cells (AID 1347089). Note: nearly all actives have a fitted effect of over 60% in size. Note: potency is the fitted concentration of half-maximal effect. As to conditions: TC32 Ewing sarcoma viability, CellTiter-Glo luminescence, 48 h; series mostly up to 45.8 µM. An outline of the steps: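 A viability screen of TC32 cells was run over 48 h, with primary MIPE doses spanning 0.78 nM–46 µM and NPC doses 0.59 nM–46 µM. ATP luminescence (CellTiter-Glo) served as the read-out.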

Test [3] in a line: qHTS of pediatric cancer cell lines to identify multiple opportunities for drug repurposing: Primary screen for DAOY cells (AID 1347090). Note: nearly all actives have a fitted effect of over 55% in size. Note: potency is the fitted concentration of half-maximal effect. As to conditions: DAOY medulloblastoma viability, CellTiter-Glo luminescence, 48 h; series mostly up to 46 µM. An outline of the steps: (§1)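 Cell viability, CellTiter-Glo luminescence; 500-1,000 cells/well, 8- or 11-point titration, 48 h compound exposure at 37 degrees C, 5% CO2. Controls: DMSO neutral, bortezomib 2.3 µM final as positive.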

A short description of test [4]: qHTS of pediatric cancer cell lines to identify multiple opportunities for drug repurposing: Primary screen for SJ-GBM2 cells (AID 1347091). Note: potency is the fitted concentration of half-maximal effect. As to conditions: SJ-GBM2 viability, CellTiter-Glo luminescence, 48 h; series mostly up to 46 µM. An outline of the steps: as §1
Test [5] can be described thus: qHTS of pediatric cancer cell lines to identify multiple opportunities for drug repurposing: Primary screen for SK-N-MC cells (AID 1347093). Note: potency is the fitted concentration of half-maximal effect. As to conditions: SK-N-MC viability, CellTiter-Glo luminescence, 48 h; series mostly up to 46 µM. An outline of the steps:
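Metabolically active cells were quantified by ATP-dependent luminescence (CellTiter-Glo, 15 min at room temperature) following 48 h treatment. Cells had been plated at 500-1,000 per well and settled for 5 h beforehand.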

Test [6] in a line: qHTS of pediatric cancer cell lines to identify multiple opportunities for drug repurposing: Primary screen for NB-EBc1 cells (AID 1347095). Note: potency is the fitted concentration of half-maximal effect. The settings on record: NB-EBc1 neuroblastoma viability, CellTiter-Glo luminescence, 48 h; series mostly up to 46 µM. An outline of the steps: (§2)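 Luminescence from CellTiter-Glo served as readout of metabolically active cells after 48 h compound exposure. Titrations: MIPE 11-point, from 0.78 nM; NPC 8-point, from 0.59 nM (final). Concentration-response curves came straight from the primary screen.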

Test [7] can be described thus: qHTS of pediatric cancer cell lines to identify multiple opportunities for drug repurposing: Primary screen for U-2 OS cells (AID 1347096). Note: nearly all actives have a fitted effect of over 50% in size. Note: potency is the fitted concentration of half-maximal effect. As to conditions: U-2 OS viability, CellTiter-Glo luminescence, 48 h; series mostly up to 46 µM. An outline of the steps: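 Cells (500-1,000/well) rested 5 h, then received compounds for 48 h; metabolically active cells were measured by CellTiter-Glo luminescence. Final concentrations spanned up to 46 µM (MIPE, 11-point) or 0.59 nM-46 µM (NPC, 8-point) in primary screens, 11-point in follow-ups.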

Test [8] in a line: qHTS of pediatric cancer cell lines to identify multiple opportunities for drug repurposing: Primary screen for A673 cells (AID 1347092). Note: nearly all actives have a fitted effect of over 45% in size. Note: potency is the fitted concentration of half-maximal effect. The settings on record: A673 Ewing sarcoma viability, CellTiter-Glo ATP luminescence, 48 h; series mostly up to 46 µM. The essentials:
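Titration-based qHTS on A673 cells: MIPE compounds spanned 11 points (0.78 nM to 46 µM final), NPC compounds 8 points (0.59 nM to 46 µM final). Viability after 48 h was measured by ATP luminescence.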

A short description of test [9]: qHTS of pediatric cancer cell lines to identify multiple opportunities for drug repurposing: Primary screen for BT-37 cells (AID 1347094). Note: potency is the fitted concentration of half-maximal effect. As to conditions: BT-37 viability, CellTiter-Glo luminescence, 48 h; series mostly up to 57.3 µM. An outline of the steps: as §2

Results filed as inconclusive are left out. Active and inactive are the calls of the source. Calls come from the whole dose curve; as a rule, active = well fitted curve in the direction sought with a large enough effect; inconclusive = small, poorly fitted or top-dose-only effect, or another doubt; inactive = no such curve, though single readings can be large; an effect the other way counts as inactive or inconclusive.

Potency data for 29 compounds are collected here from PubChem BioAssay (NCATS).

As to `C[C@@H](CN(C)C)CN1c2ccccc2Sc2ccccc21`, the Potency entry in test [1], in test [2], in [3], in [4], in [5] and in [6] was “inactive” in each case. The Potency entry in [7] is “inactive”.

For `Cc1cccc(C)c1NC(=O)CN1CCN(CCCC(c2ccc(F)cc2)c2ccc(F)cc2)CC1`, the Potency entry in test [1], in [2], in test [3], in test [8], in [5] and in test [9] was “inactive” throughout. In test [7], the Potency result is “inactive”. For the same compound, in test [4], the Potency is 21.1 µM (active).

Consider `NCCc1ccn[nH]1`, for which the Potency result in [1], in [2], in test [3], in [4], in [8] and in [5] was “inactive” in each case. Also, the Potency entry in [9], in test [6] and in test [7] was “inactive” throughout.

As for `Nc1ccc(C(=O)O)cc1`, the Potency result in test [1], in [2], in test [3], in test [4], in test [8] and in [5] was “inactive” each time. Besides, the Potency entry in [9], in [6] and in [7] was “inactive” in each case.

As to `CCCCCCCCCCCCCCNCCO`, the Potency entry in test [1], in [2], in [3], in test [4], in test [5] and in test [9] was “inactive” throughout. Also, the Potency result in test [6] and in test [7] was “inactive” in each case.

In the case of `CC(=O)OCC(=O)[C@@]1(O)CC[C@H]2[C@@H]3CCC4=CC(=O)C=C[C@]4(C)[C@H]3[C@@H](O)C[C@@]21C`, the Potency entry in [1], in test [2], in [3], in test [4], in test [8] and in test [5] was “inactive” throughout. Besides, the Potency entry in test [9], in test [6] and in test [7] was “inactive” in each case.

Take `Oc1ccc(Cl)cc1Sc1cc(Cl)ccc1O`: the Potency result in test [1] and in test [7] was “inactive” throughout. Further, the Potency in test [3] is 21.1 µM (active); in test [4] it was 13.3 µM (active); in [6], 15 µM (active).

Take `C/C=C(/C(=C/C)c1ccc(O)cc1)c1ccc(O)cc1`: the Potency entry in test [1], in [2], in test [9] and in [7] was “inactive” in each case. Moreover, the figures for the Potency in test [5] and in test [6] were 8.41 µM (active) and 18.8 µM (active), respectively.

On to `CCN(CCCCOC(=O)c1ccc(OC)c(OC)c1)C(C)Cc1ccc(OC)cc1` (centres undefined), for which the Potency entry in [1], in test [2], in [3], in test [8], in [5] and in test [6] was “inactive” throughout. In test [7], the Potency entry was “inactive”.

As to `NC(=O)C(=O)N/N=C/c1ccc([N+](=O)[O-])o1`, the Potency entry in [1], in test [2] and in test [4] was “inactive” throughout.

For `CN(C)/N=N/c1nc[nH]c1C(N)=O`, the Potency result in test [1], in [4], in [8], in test [6] and in [7] was “inactive” each time. Besides, in test [5], the Potency was 2.66 µM (active).

On to `CCOc1ccc(Cc2nccc3cc(OCC)c(OCC)cc23)cc1OCC`, for which the Potency result in test [1] and in test [4] was “inactive” throughout. Further, the Potency in test [3] was 21.1 µM (active).

For `C#C[C@]1(O)CC[C@H]2[C@@H]3CCc4cc(OC5CCCC5)ccc4[C@H]3CC[C@@]21C`, the Potency entry in test [1], in [2] and in test [6] was “inactive” throughout.

Turning to `CN1CCCC(CC2c3ccccc3Sc3ccccc32)C1` (centres undefined), the Potency entry in test [3], in [6] and in [7] was “inactive” throughout. Besides, the Potency in test [5] was 23.7 µM (active).

In the case of `C[n+]1c2cc(N)ccc2cc2ccc(N)cc21` (tested in a mixture with another compound), the Potency in test [2] was 14.9 µM (active); in test [3], 21.1 µM (active); in [8], 5.31 µM (active); in test [5], 8.41 µM (active); in [9], 3.47 µM (active); in [6] it was 11.9 µM (active). In test [7], the Potency was 13.3 µM (active).

In the case of `CCN(CCCc1ccccc1)CCCc1ccccc1`, the Potency entry in test [1], in [2], in test [3], in [8], in test [6] and in test [7] was “inactive” each time.

Take `CN(C(=O)CN(CCO)CC(=O)N(C)C(C)(C)Cc1ccccc1)C(C)(C)Cc1ccccc1`: the Potency result in test [3], in test [8] and in test [7] was “inactive” each time.

For the compound `NC(=NCCCCCCN=C(N)/N=C(\N)Nc1ccc(Cl)cc1)/N=C(\N)Nc1ccc(Cl)cc1`, the Potency result in test [1] was “inactive”. Besides, the Potency in [3] and in test [8] was 21.1 µM (active) in each case.

For the compound `O=C1[C@H]2CCCC[C@H]2C(=O)N1CCCCN1CCN(c2nsc3ccccc23)CC1`, the Potency entry in test [1], in [2], in test [3], in [5], in test [9] and in test [6] was “inactive” throughout. In test [7], the Potency entry is “inactive”.

As for `CN1CCN(CCCN2c3ccccc3Sc3ccc(S(=O)(=O)N(C)C)cc32)CC1`, the Potency entry in test [1], in [2], in [3], in [6] and in test [7] was “inactive” throughout. In addition, the Potency in test [4] was 18.8 µM (active).

As to `COC1=CC(=O)C[C@@H](C)[C@]12Oc1c(Cl)c(OC)cc(OC)c1C2=O`, the Potency result in [1] and in test [7] was “inactive” in each case. Further, the Potency in [4] was 21.1 µM (active); in [6], 11.9 µM (active).

Take `Clc1ccc2c(c1)CCc1cccnc1C2=C1CCNCC1`: the Potency result in test [1], in test [2], in [3], in test [5], in test [9] and in test [6] was “inactive” throughout. Also, the Potency result in test [7] is “inactive”.

On to `Oc1c(I)cc(I)c2cccnc12`, for which the Potency entry in test [1] and in [7] was “inactive” throughout. In test [4], the Potency was 13.3 µM (active).

Regarding `CC/C(=C(/CC)c1ccc(O)cc1)c1ccc(O)cc1`, the Potency entry in [1], in [2] and in [7] was “inactive” each time. The Potency in [3] was 21.1 µM (active); in test [5], 6.68 µM (active).

Consider `CC1=C(C(=O)OC(C)C)C(c2cccc([N+](=O)[O-])c2)C(C(=O)OC2CN(C(c3ccccc3)c3ccccc3)C2)=C(N)N1` (centres undefined), for which the Potency in test [8] is 13.3 µM (active); in [5], 6.68 µM (active).

`CCCCOc1ccc(C(=O)CCN2CCCCC2)cc1`: the Potency entry in [1], in test [2], in [3] and in test [7] was “inactive” in each case. The Potency in [6] was 21.1 µM (active).

Turning to `O=C(OCC(O)CO)c1ccccc1Nc1ccnc2cc(Cl)ccc12` (centres undefined), the Potency entry in test [2], in test [4], in [8], in test [6] and in test [7] was “inactive” each time.

Regarding `CCCCC(CC)CN=C(N)NC(N)=NCCCCCCN=C(N)NC(N)=NCC(CC)CCCC` (centres undefined), the Potency in test [2] is 21 µM (active); in test [3], 8.41 µM (active); in test [4] it was 1.06 µM (active); in test [8], 1.68 µM (active); in [5], 5.31 µM (active); in test [9] it was 9.78 µM (active). The Potency was 10.6 µM (active) in [6] and 21.1 µM (active) in [7].

As for `CC(=O)OCC(=O)[C@@]12OC(C)(C)O[C@@H]1C[C@H]1[C@@H]3C[C@H](F)C4=CC(=O)C=C[C@]4(C)[C@@]3(F)[C@@H](O)C[C@@]12C`, the Potency result in [1], in test [2], in test [4], in test [8], in test [6] and in test [7] was “inactive” throughout.
